About 7,900 targets were measured; listed, in parts, are those with a hit and a random draw of the rest. About 0.6% of all pairs of compound and target were hits. A number with no mark means an inactive call.
Assays:
Assay in all cases: log2 fold change, soluble protein after heating vs DMSO (PISA); higher = thermal stabilisation; K562 cells, 10 uM, 30 min; active = over 0.2 and 3.5 SD of the protein, either way, in both replicates (recomputed)
bafetinib = compound: Cc1ccc(NC(=O)c2ccc(CN3CC[C@H](N(C)C)C3)c(C(F)(F)F)c2)cc1Nc1nccc(-c2cncnc2)n1 [bafetinib]
Method in brief: (§1)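 Quantification of soluble protein used TMTpro 16plex LC-MS/MS, with channel sums equalised. Samples were the supernatant after 21,000xg for 90 min of pooled aliquots from K562 cells (2×10^6 cells/mL) treated with 10 μM compound for 30 min, heated for 3 min over 48°C-58°C, and extracted in PBS with 0.5% NP-40 at 4°C. Values, from duplicates, describe thermal stability against control samples on a log2 fold-change scale.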

[1] = compound: Cc1cccc(CC(=O)N2CCc3c2ccc(-c2cn(C)c4ncnc(N)c24)c3F)n1
Method in brief: as §1

nilotinib = compound: Cc1cn(-c2cc(NC(=O)c3ccc(C)c(Nc4nccc(-c5cccnc5)n4)c3)cc(C(F)(F)F)c2)cn1 [nilotinib]
Method in brief: as §1

[2] = compound: Cc1nc(Nc2n[nH]c3c2CN(C(=O)N[C@H](CN(C)C)c2ccccc2)C3(C)C)c2sccc2n1
Method in brief: as §1

dasatinib = compound: Cc1nc(Nc2ncc(C(=O)Nc3c(C)cccc3Cl)s2)cc(N2CCN(CCO)CC2)n1 [dasatinib]
Method in brief: as §1

[3] = compound: Cc1ncc(-c2ccnc(Nc3ccc(S(C)(=O)=O)cc3)n2)n1C(C)C
Method in brief: as §1

[4] = compound: Cn1cc(-c2ccc3c(c2)CCN3C(=O)Cc2cccc(C(F)(F)F)c2)c2c(N)ncnc21
Method in brief: as §1

[5] = compound: Cn1cc(-c2ccc3nnc(C(F)(F)c4ccc5ncccc5c4)n3n2)cn1
Method in brief: as §1

tipifarnib = compound: Cn1cncc1[C@@](N)(c1ccc(Cl)cc1)c1ccc2c(c1)c(-c1cccc(Cl)c1)cc(=O)n2C [tipifarnib]
Method in brief: as §1

mubritinib = compound: FC(F)(F)c1ccc(/C=C/c2nc(COc3ccc(CCCCn4ccnn4)cc3)co2)cc1 [mubritinib]
Method in brief: as §1

[6] = compound: NC(=O)Nc1cc(-c2cccc(F)c2)sc1C(=O)N[C@H]1CCCNC1
Method in brief: as §1

[7] = compound: NC(=O)c1cnc(N[C@@H]2CCCC[C@@H]2N)nc1Nc1cccc(-n2nccn2)c1
Method in brief: as §1

[8] = compound: NC1(c2ccc(-c3nc4ccn5c(=O)[nH]nc5c4cc3-c3ccccc3)cc2)CCC1
Method in brief: as §1

[9] = compound: NCC(=O)Nc1ccc(-n2nc(C(F)(F)F)cc2-c2ccc3c(ccc4ccccc43)c2)cc1
Method in brief: as §1

entinostat = compound: Nc1ccccc1NC(=O)c1ccc(CNC(=O)OCc2cccnc2)cc1 [entinostat]
Method in brief: as §1

vorinostat = compound: O=C(CCCCCCC(=O)Nc1ccccc1)NO [vorinostat]
Method in brief: as §1

citarinostat = compound: O=C(CCCCCCNC(=O)c1cnc(N(c2ccccc2)c2ccccc2Cl)nc1)NO [citarinostat]
Method in brief: as §1

silmitasertib = compound: O=C(O)c1ccc2c(c1)nc(Nc1cccc(Cl)c1)c1ccncc12 [silmitasertib]
Method in brief: as §1

[10] = compound: O=C1NC(=O)C(c2cnc3ccccn23)=C1c1cn2c3c(cc(F)cc13)CN(C(=O)N1CCCCC1)CC2
Method in brief: as §1

[11] = compound: c1cc(OCCN2CCCCC2)cc(-c2n[nH]c3ccc(-c4nnc[nH]4)cc23)c1
Method in brief: as §1

Sequence of UniProt Q8IWX8 (Q8IWX8 whole entry, looked up): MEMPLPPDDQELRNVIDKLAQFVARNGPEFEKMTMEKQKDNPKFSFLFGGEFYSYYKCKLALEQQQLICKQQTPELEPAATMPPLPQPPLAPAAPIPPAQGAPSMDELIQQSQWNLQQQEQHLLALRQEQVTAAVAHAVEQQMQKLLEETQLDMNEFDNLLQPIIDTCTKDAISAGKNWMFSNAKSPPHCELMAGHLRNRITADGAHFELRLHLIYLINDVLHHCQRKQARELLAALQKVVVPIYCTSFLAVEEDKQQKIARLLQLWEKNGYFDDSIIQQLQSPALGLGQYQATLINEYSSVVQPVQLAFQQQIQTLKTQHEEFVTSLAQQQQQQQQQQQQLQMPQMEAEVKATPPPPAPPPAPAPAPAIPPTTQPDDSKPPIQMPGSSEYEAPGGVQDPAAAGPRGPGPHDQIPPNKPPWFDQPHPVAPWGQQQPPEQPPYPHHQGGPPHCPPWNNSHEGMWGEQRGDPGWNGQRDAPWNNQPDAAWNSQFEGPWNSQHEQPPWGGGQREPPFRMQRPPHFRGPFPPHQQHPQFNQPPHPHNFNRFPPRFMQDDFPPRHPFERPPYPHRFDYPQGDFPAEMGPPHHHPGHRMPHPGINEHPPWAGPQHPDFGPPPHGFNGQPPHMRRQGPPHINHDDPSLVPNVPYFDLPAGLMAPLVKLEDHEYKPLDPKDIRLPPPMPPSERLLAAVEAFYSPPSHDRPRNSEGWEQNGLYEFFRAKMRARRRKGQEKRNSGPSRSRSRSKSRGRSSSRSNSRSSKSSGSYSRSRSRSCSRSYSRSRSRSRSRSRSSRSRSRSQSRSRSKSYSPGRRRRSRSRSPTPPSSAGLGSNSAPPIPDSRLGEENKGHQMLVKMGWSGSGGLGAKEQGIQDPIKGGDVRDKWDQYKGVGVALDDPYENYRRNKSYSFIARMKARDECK
Sequence of UniProt Q9UKF6 (Q9UKF6 whole entry, looked up): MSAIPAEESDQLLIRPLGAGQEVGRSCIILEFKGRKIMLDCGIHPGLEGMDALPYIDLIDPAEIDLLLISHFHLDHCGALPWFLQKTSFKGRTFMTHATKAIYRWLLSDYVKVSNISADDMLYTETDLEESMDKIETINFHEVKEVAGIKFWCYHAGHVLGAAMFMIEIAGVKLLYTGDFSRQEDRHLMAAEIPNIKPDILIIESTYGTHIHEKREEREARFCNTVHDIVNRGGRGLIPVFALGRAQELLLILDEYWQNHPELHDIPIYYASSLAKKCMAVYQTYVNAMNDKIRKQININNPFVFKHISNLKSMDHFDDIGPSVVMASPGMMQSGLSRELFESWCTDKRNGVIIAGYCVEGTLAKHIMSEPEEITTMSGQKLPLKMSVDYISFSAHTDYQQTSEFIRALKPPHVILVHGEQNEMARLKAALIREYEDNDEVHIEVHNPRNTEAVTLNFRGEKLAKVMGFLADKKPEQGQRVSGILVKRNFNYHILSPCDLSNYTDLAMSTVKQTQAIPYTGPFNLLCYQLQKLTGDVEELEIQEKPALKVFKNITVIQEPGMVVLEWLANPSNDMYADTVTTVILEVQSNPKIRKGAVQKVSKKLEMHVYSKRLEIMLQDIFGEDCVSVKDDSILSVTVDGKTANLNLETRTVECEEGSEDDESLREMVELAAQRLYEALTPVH
Sequence of UniProt P21964 (P21964 whole entry, looked up): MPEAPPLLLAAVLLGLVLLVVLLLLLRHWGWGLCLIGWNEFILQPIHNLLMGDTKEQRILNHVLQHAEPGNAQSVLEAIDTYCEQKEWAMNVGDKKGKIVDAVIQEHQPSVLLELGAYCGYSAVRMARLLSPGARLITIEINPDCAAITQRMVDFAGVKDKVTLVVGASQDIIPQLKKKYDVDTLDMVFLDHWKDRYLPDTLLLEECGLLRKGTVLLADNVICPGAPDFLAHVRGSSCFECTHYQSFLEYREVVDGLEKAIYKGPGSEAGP
Sequence of UniProt P05937 (P05937 whole entry, looked up): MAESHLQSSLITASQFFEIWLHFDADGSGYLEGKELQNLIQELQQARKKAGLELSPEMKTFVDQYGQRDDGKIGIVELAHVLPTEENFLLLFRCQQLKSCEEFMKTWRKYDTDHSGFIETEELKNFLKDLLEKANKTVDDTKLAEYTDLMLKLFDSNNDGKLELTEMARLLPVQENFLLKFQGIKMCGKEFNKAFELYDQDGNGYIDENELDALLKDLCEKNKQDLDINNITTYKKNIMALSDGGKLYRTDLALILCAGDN
Sequence of UniProt Q9Y3X0 (Q9Y3X0 whole entry, looked up): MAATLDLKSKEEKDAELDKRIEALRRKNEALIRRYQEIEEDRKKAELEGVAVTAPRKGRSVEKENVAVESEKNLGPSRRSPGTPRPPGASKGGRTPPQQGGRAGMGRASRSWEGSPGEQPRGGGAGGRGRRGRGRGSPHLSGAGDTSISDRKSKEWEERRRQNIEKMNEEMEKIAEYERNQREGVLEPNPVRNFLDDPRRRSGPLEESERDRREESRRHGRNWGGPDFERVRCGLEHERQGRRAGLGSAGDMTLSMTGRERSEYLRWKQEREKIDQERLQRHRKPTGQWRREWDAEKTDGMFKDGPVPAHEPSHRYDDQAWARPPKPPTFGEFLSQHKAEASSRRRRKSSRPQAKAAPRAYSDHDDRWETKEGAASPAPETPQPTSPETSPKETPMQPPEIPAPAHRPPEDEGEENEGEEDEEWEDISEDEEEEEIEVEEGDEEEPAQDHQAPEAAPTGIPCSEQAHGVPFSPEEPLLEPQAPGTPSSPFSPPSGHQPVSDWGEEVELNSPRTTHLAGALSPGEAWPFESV
Sequence of UniProt P35790 (P35790 whole entry, looked up): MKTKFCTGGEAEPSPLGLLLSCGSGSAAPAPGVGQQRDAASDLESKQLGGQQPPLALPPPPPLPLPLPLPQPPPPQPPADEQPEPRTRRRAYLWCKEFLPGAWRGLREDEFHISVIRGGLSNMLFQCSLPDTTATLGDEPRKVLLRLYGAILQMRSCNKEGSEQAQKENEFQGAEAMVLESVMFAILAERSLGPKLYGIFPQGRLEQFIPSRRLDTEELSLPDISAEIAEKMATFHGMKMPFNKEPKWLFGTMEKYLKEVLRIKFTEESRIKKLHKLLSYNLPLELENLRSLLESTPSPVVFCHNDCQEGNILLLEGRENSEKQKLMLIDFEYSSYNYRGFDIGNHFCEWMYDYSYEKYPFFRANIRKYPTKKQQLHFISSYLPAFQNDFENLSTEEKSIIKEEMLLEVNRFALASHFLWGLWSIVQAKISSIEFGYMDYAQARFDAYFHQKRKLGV
Sequence of UniProt P83916 (P83916 whole entry, looked up): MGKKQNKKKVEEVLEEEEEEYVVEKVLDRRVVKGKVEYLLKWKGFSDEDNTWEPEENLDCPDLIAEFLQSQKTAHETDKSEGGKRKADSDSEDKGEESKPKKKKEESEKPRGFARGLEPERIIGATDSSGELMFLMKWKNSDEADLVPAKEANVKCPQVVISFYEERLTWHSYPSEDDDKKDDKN
Sequence of UniProt P46108 (P46108 whole entry, looked up): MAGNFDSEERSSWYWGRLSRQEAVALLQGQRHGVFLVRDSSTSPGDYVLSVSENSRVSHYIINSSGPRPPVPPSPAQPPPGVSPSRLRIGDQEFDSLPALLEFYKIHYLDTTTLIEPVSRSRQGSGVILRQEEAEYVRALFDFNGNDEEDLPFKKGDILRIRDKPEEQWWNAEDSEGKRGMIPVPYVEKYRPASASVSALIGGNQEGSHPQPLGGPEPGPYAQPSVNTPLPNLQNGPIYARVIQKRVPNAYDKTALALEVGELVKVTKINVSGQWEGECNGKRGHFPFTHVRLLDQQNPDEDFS
Sequence of UniProt Q96CF2 (Q96CF2 whole entry, looked up): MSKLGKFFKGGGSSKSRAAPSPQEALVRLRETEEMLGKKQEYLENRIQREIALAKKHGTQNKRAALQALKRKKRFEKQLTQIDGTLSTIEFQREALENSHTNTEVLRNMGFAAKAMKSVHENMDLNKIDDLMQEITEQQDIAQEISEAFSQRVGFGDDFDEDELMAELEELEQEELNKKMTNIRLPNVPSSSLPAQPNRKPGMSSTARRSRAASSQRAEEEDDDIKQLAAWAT
Sequence of UniProt Q96JM3 (Q96JM3 whole entry, looked up): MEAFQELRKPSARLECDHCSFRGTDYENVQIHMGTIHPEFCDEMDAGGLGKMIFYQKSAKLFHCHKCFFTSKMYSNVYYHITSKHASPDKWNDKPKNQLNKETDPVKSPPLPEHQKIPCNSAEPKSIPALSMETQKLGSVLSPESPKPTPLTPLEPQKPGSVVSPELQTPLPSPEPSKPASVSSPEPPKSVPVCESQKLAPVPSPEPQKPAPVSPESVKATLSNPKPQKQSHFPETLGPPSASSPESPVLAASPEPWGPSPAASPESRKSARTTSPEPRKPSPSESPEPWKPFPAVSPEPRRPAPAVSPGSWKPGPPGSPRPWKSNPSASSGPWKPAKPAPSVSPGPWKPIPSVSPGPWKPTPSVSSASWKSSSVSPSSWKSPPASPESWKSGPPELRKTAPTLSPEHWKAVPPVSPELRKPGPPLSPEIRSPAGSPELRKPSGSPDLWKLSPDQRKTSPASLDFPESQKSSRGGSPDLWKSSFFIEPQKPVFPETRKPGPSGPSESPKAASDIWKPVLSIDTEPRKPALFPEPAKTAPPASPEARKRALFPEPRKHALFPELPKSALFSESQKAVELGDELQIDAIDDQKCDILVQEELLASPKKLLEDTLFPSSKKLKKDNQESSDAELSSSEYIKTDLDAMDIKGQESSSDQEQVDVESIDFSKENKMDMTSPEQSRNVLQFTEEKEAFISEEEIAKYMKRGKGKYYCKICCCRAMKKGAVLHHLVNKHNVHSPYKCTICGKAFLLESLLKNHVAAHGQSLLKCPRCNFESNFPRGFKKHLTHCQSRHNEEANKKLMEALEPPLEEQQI

Target | log2 fold change (bafetinib) | log2 fold change [1] | log2 fold change (nilotinib) | log2 fold change [2] | log2 fold change (dasatinib) | log2 fold change [3] | log2 fold change [4] | log2 fold change [5] | log2 fold change (tipifarnib) | log2 fold change (mubritinib) | log2 fold change [6] | log2 fold change [7] | log2 fold change [8] | log2 fold change [9] | log2 fold change (entinostat) | log2 fold change (vorinostat) | log2 fold change (citarinostat) | log2 fold change (silmitasertib) | log2 fold change [10] | log2 fold change [11]
CHKA (UniProt P35790) | 0.123 | -0.023 | 0.178 | 0.149 | 0.07 | 0.088 | -0.02 | -0.081 | -0.026 | -0.024 | 0.015 | -0.316 (active) | 0.014 | 0.012 | -0.023 | -0.034 | -0.055 | 0.013 | -0.011 | -0.012
COMT (UniProt P21964) | 0.011 | -0.019 | 0.01 | 0.119 | 0.03 | 0.009 | 0.073 | 0.031 | 0.002 | 0.06 | -0.052 | 0.356 (active) | -0.015 | -0.022 | -0.022 | -0.054 | 0.052 | -0.057 | -0.086 | 0.015
CASP10 isoform 4 (UniProt Q92851) | 0.001 | -0.394 | -0.087 | -0.103 | -0.301 | 0.037 | -0.044 | 0.063 | 0.119 | 0.084 | -0.089 | -0.058 | -0.084 | -0.055 | -0.05 | 0.258 | 0.123 | 0.076 | 0.089 | -0.13
CBX1 (UniProt P83916) | -0.037 | -0.025 | 0.141 | -0.089 | 0.084 | -0.003 | -0.034 | 0.011 | -0.039 | 0.066 | 0.02 | -0.032 | 0.025 | 0.004 | 0.017 | -0.036 | -0.035 | 0.045 | 0.006 | -0.034
CDK13 (UniProt Q14004) | 0.092 | -0.018 | -0.024 | -0.149 | -0.089 | -0.108 | -0.028 | -0.098 | 0.069 | 0.023 | -0.032 | -0.007 | -0.063 | 0.042 | 0 | 0.018 | 0.013 | -0.018 | 0.035 | -0.196
CNOT2 (UniProt Q9NZN8) | -0.002 | 0 | 0.048 | -0.063 | -0.035 | 0.01 | -0.055 | 0.022 | -0.063 | 0.054 | -0.012 | -0.014 | -0.058 | -0.087 | -0.023 | 0.018 | 0.026 | 0.046 | 0.007 | -0.058
CLINT1 isoform 3 (UniProt Q14677) | 0.024 | -0.083 | 0.042 | 0.037 | 0.264 (active) | -0.026 | -0.071 | -0.083 | 0.017 | 0.045 | 0.106 | -0.027 | 0.078 | 0.058 | -0.052 | -0.035 | -0.048 | 0.008 | 0.024 | 0.015
CSE1L (UniProt P55060) | -0.041 | 0.039 | -0.066 | -0.026 | -0.08 | 0.012 | -0.005 | 0.007 | -0.101 | 0.068 | -0.037 | -0.067 | -0.162 | -0.071 | 0.05 | 0.015 | 0.058 | 0.035 | -0.059 | -0.018
CALB1 (UniProt P05937) | -0.076 | -0.018 | -0.018 | 0.025 | 0.014 | -0.015 | 0.013 | 0.046 | 0 | 0.01 | -0.029 | -0.014 | -0.161 | -0.041 | 0.022 | -0.027 | 0.062 | 0.006 | 0.016 | -0.035
CHAMP1 (UniProt Q96JM3) | -0.134 | 0.049 | 0 | -0.132 | -0.092 | -0.123 | 0.026 | 0.067 | 0.014 | 0.056 | -0.034 | -0.136 | 0.007 | -0.031 | 0.001 | 0.137 | -0.007 | -0.02 | -0.051 | -0.078
CHERP (UniProt Q8IWX8) | 0.057 | 0.092 | -0.13 | -0.353 | -0.086 | 0.011 | 0.011 | 0.025 | 0.005 | -0.07 | 0.015 | -0.054 | -0.096 | -0.095 | 0.129 | 0.099 | -0.001 | 0.03 | -0.121 | -0.042
CBS (UniProt P35520) | -0.031 | -0.029 | 0.025 | -0.012 | 0.018 | -0.003 | 0.079 | 0.035 | -0.023 | 0.056 | -0.008 | 0.006 | -0.025 | 0.016 | -0.033 | -0.031 | -0.058 | -0.038 | -0.027 | 0.027
CHMP4C (UniProt Q96CF2) | -0.01 | -0.003 | -0.03 | -0.021 | -0.027 | 0 | -0.008 | 0.041 | -0.015 | 0.039 | -0.003 | -0.005 | -0.089 | -0.043 | 0.041 | 0.02 | -0.138 | 0.028 | -0.22 | 0.052
CCDC9 (UniProt Q9Y3X0) | -0.011 | -0.032 | 0.002 | 0.117 | 0.072 | 0.028 | -0.046 | -0.05 | -0.004 | -0.038 | 0.021 | 0.034 | 0.121 | 0.02 | -0.088 | -0.051 | -0.069 | -0.051 | 0.021 | -0.015
CPSF3 (UniProt Q9UKF6) | -0.052 | 0.041 | -0.006 | -0.073 | -0.082 | -0.023 | -0.071 | -0.023 | -0.027 | 0.02 | 0.001 | -0.05 | -0.032 | -0.058 | -0.002 | 0.016 | 0.026 | 0.129 | -0.006 | -0.075
CRK (UniProt P46108) | -0.586 (active) | -0.02 | -0.826 (active) | -0.136 | -0.883 (active) | 0.036 | -0.007 | 0.03 | 0.026 | 0.075 | -0.81 (active) | 0.004 | -0.063 | -0.011 | 0.026 | -0.002 | 0.061 | 0.062 | -0.016 | -0.016

From the supplement of paper PMC10849652
